Test results from PubChem BioAssay AID463173 (ICCB-Longwood Screening Facility, Harvard Medical School, 2010).
Among all 52,000 compounds or so, about 4,300 (8.3%) were called active. Cut-off read from the data, not from the text of the source: active = survival mostly below about 52% (no sharp cut-off); inactive = mostly above about 56%. The sample as a whole holds a higher share of actives than the screen did.

tested on: DeltatarO mutant; test: growth inhibition of S. aureus wild type versus tarO mutant, primary screen, teichoic acid synthesis inhibitors, RN4220, OD600 (AID 463173); conditions: OD600, 18 h, stronger effect = lower value, screened at 18.75 µg/mL (by protocol)

| Compound | survival |
| --- | --- |
| COc1cc(OC)cc(C(=O)Nc2cc(-c3nc4ccccc4[nH]3)ccc2C)c1 | 44% (active) |
| COC(=O)C(C)(C)Sc1nnc2c(n1)[nH]c1c(C)cc(C)cc12 | 55% (inactive) |
| CCSc1ncc(Cl)c(C(=O)Nc2ccc(S(=O)(=O)N(C)c3ccccc3)cc2)n1 | 71% (inactive) |
| Cc1ccc(Cl)cc1N1CCN(C(=O)c2ccc(CS(=O)(=O)c3ccccc3C)o2)CC1 | 50% (inactive) |
| CCOc1ccccc1Nc1nc(-c2cccc(Cl)c2)c2c(n1)-c1ccccc1OC2 | 61% (inactive) |
| CC1Cc2cc(S(=O)(=O)CCC(=O)Nc3ccc(OC(F)(F)F)cc3)ccc2N1C(=O)C1CC1 (centres undefined) | 85% (inactive) |
| CCOC(=O)c1c(NC(=O)COc2ccccc2Br)sc2c1CCCCC2 | 40% (active) |
| COc1ccc(Nc2ncc3c(n2)CCN(Cc2ccccc2C)C3)c(OC)c1 | 91% (inactive) |
| CN(C)c1ccc(C(CNS(=O)(=O)c2ccc(F)cc2)N2CCOCC2)cc1 (centres undefined) | 92% (inactive) |
| COc1ccc(C(=O)N2CC(=O)Nc3ccc(Br)cc3C2c2ccc(F)cc2)cc1OC (centres undefined) | 48% (inactive) |
| Cc1nc(N=C(N)N)nc2cc3c(cc12)OCO3 | 91% (inactive) |
| CNc1nc2ccccc2o1 | 89% (inactive) |
| COc1ccc(C(=O)NCCn2cc(SCc3ccc(C(F)(F)F)cc3)c3ccccc32)cc1OC | 72% (inactive) |
| CCc1c(C)sc2c1CCN(C(=O)Nc1ccccc1C(=O)OC)C2c1ccc(OC)cc1 (centres undefined) | 92% (inactive) |
| CCOc1ccc(NC(=O)c2cnc(Nc3ccccc3OC)c3ccccc23)cc1 | 50% (inactive) |
| O=C(CCCn1c(=O)c2cccn2c2cccnc21)NCCc1ccc(Cl)cc1 | 63% (inactive) |
| Cc1ccc(CCNC(=O)CCn2nc(-c3ccc(C)cc3)ccc2=O)cc1 | 94% (inactive) |
| Cc1ccc(C)c(NC(=O)CSc2nncn3c2cc2sccc23)c1 | 69% (inactive) |
| Cc1ccc2c(c1)c1c3n2CCN(C(=O)c2ccc(C(F)(F)F)cc2)C3CCC1 (centres undefined) | 44% (inactive) |
| CC(C)Nc1nc2c(S(=O)(=O)c3cccc(Cl)c3)nnn2c2ccsc12 | 70% (inactive) |
| COc1ccccc1C(=O)Nc1cccc(OCc2cc(=O)n3c4c(sc3n2)CCCC4)c1 | 39% (active) |
| O=C(Cc1ccccc1F)N1CCC(c2nc3c(nnn3Cc3ccc(F)cc3)c(=O)[nH]2)CC1 | 72% (inactive) |
| Cc1cccc(C)c1-n1ncc(C(=O)NCCCN2CCC(C)CC2)c1C1CCN(C(=O)OC(C)(C)C)CC1 | 91% (inactive) |

| Compound | survival |
| --- | --- |
| Nc1no[n+]([O-])c1C(=O)NCCO | 65% (inactive) |
| Cc1ccc(S(=O)(=O)c2nnn3c2nc(N2CCCCC2)c2sccc23)cc1 | 104% (inactive) |
| CCOC(=O)c1c(SCC(=O)Nc2cccc(C)c2C)nc(=O)[nH]c1C | 67% (inactive) |
| CN(C)c1cccc(C(=O)Nc2nc3ccc(S(=O)(=O)NC(C)(C)C)cc3s2)c1 | 47% (active) |
| O=C(c1cc2ccc3cccnc3c2[nH]1)N1CCN(c2ccccc2)CC1 | 75% (inactive) |
| Cc1c(C(=O)OC2CCCC2)[nH]c2c1C(=O)CC(c1ccc(C(C)(C)C)cc1)C2 (centres undefined) | 89% (inactive) |
| CCC1CN(C(=O)N2CCC(C(=O)N3CCN(c4cc(C)ccc4C)CC3)CC2)c2ccccc2O1 (centres undefined) | 36% (active) |
| CCCOc1ccccc1Cn1c(=O)sc2ccccc21 | -2% (active) |
| O=C(COCc1cc(-c2cccs2)on1)NCc1ccc(Cl)cc1 | 64% (inactive) |
| CCOc1ccc(NC(=O)Cn2cc(C(=O)c3ccco3)c3ccccc32)cc1 | 63% (inactive) |
| Cc1ccc(-n2ncc3c(N4CCN(CCO)CC4)ncnc32)cc1Cl | 101% (inactive) |
| Cc1ccc2oc(C(=O)Nc3sc4c(c3C(=O)NCc3ccccc3)CCCC4)cc(=O)c2c1 | 66% (inactive) |
| O=C(O)CCCNC1C=CS(=O)(=O)C1 (centres undefined) | 91% (inactive) |
| Nc1nnc(CC(=O)N2CCCC2)s1 | 99% (inactive) |
| O=C(Nc1ccc(Br)cc1)c1ccc(F)c(S(=O)(=O)NC2CCCCCC2)c1 | 84% (inactive) |
| COc1ccccc1N1CCN(Cc2cc(COC(C)C)c3cccnc3c2O)CC1 | 84% (inactive) |
| Cc1ccccc1Cn1c(=O)n(CCCCCC(=O)NCc2ccc3c(c2)OCO3)c(=O)c2sccc21 | 101% (inactive) |
| CCOc1ccc(CNC(=O)C2CCN(S(=O)(=O)c3cn(C)cn3)CC2)cc1 | 99% (inactive) |
| COc1ccc(C(=O)Nc2nccs2)cc1OC | 79% (inactive) |
| COc1ccccc1N1CCN(C(=O)CSc2nc3ccccc3nc2Cc2ccc(F)cc2)CC1 | 95% (inactive) |
| CCOc1ccccc1C(=O)Nc1ccccc1 | 65% (inactive) |
| COC(=O)c1ccc(NC(=O)Cc2coc3cc(C)ccc23)cc1 | 91% (inactive) |
| CCC(C)c1ccc(NC(=O)C2CCCN(c3ncccn3)C2)cc1 (centres undefined) | 81% (inactive) |

| Compound | survival |
| --- | --- |
| COc1ccc(-c2cn(-c3ccc(C)cc3)c(S(=O)(=O)CC(=O)Nc3ccc(F)cc3)n2)cc1 | 150% (inactive) |
| CCCOc1ccc(CC2C(=O)Nc3ccc(Br)cc32)cc1 (centres undefined) | 0% (active) |
| CCn1c2ccccc2c2cc(CN3CCN(Cc4ccc(Br)cc4)CC3)ccc21 | -1% (active) |
| COc1cc(NC(=O)c2nc3ccccc3nc2N2CCCCC2)cc(OC)c1OC | 87% (inactive) |
| CC(C)CNC(=O)c1cccc(Cl)c1 | 82% (inactive) |
| CCOc1ccccc1N(CC)C(=O)c1noc2c1COc1ccc(C)cc1-2 | 67% (inactive) |
| Cc1cc(=O)[nH]c(SCC(=O)N2CCN(c3ccccc3)CC2)n1 | 81% (inactive) |
| Cn1cnc(S(=O)(=O)N2CCCC(C(=O)NCc3ccc(F)cc3)C2)c1 (centres undefined) | 55% (inactive) |
| CN1CCN(C(c2cccc(Br)c2)c2sc3nc(-c4ccco4)nn3c2O)CC1 (centres undefined) | 70% (inactive) |
| CCOc1ccccc1CN(CCc1ccc2c(c1)OCO2)Cc1cccc(OC)c1OC | 34% (active) |
| COC(=O)C1=NN(C(=O)c2cccc(OC)c2)C(C)(O)C1 (centres undefined) | 104% (inactive) |
| Cc1cc(C)c(OCC(=O)N(Cc2ccc(N(C)C)cc2)Cc2ccco2)c(C)c1 | 49% (inactive) |
| COc1ccccc1CNC(=O)Cn1c(=O)oc2cc(S(=O)(=O)N3CCC(C)CC3)ccc21 | 143% (inactive) |
| CCc1c(CN2CCN(c3ccccc3F)CC2)csc1C | 32% (active) |
| CN1CCN(C(c2ccc(F)cc2)c2sc3nc(-c4ccco4)nn3c2O)CC1 (centres undefined) | 79% (inactive) |
| CCOc1ccccc1Oc1ncnc2c1oc1ccccc12 | 83% (inactive) |
| Nc1nn(-c2ccccc2)nc1NC=O | 95% (inactive) |
| COc1ccc(OC)c(NC(=O)c2c(NCc3cccs3)sc3c2CCCCC3)c1 | 67% (inactive) |
| COc1ccc(-c2nc3ccccc3o2)cc1NC(=O)COc1ccc(C(C)(C)C)cc1 | 4% (active) |
| Cn1nc(-c2ccccc2F)c2cc(C(=O)NCCc3ccc(Cl)cc3)sc21 | 76% (inactive) |
| COC(=O)c1cc2oc3ccccc3c2n1Cc1cccc(C)c1 | 31% (active) |
| COc1ccccc1NC(=O)CSc1nc(-c2ccc(C)cc2)nc2c1Cc1c(CO)cnc(C)c1O2 | 49% (active) |
| CCCCOc1ccc(C(=O)OCC2CCCN3CCCCC23)cc1OC (centres undefined) | 107% (inactive) |
